Sampled rows, rich in hits. Any-hit rate of the full collection: about 2.6%.
HSP90 refold inh: HSP90 inhibitors, primary screen, cell lysate, luminescence; Rabbit reticulocyte lysate, luciferase refolding luminescence, 3 h; Heat shock protein HSP 90 (rabbit reticulocyte lysate; luciferase refolding); 0.91% of 290,000 active; inhibition, % at 5.6 µM;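 active means inhibition above the screen-wide mean plus 3 SD, computed separately per campaign, cut at about 16% in these data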;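 further: 0% = DMSO wells and 100% = 60 µM geldanamycin wells; inhibitors lower the luminescence because luciferase stays unfolded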
TWEAK-Fn14 inh: inhibitors of TWEAK-Fn14 signaling, primary screen, luciferase reporter cells, uHTS | TWEAK-stimulated Fn14 reporter cells, luciferase luminescence, 8 h | inhibition, % at 10 µM | 2% of 360,000 active; in the data active means inhibition above about 50%
EBV LMP1 NFkB: EBV LMP1-driven NF-kappaB luciferase reporter inhibitors, primary screen, cell-based, luminescence, single point | LMP1-induced NF-kappaB luciferase reporter cells | inhibition, % at 12.5 µM | 0.69% of 350,000 active; in the data active means inhibition above about 41%;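 further: 0% = neutral control wells and 100% = reference inhibitor control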
LGR2 antag: inhibitors of bursicon-induced LGR2 CRE-luciferase signal, primary screen, cell-based, HEK293, CRE-luciferase reporter, bursicon stimulation; Drosophila bursicon receptor LGR2 (rickets); bursicon-stimulated, 4 h; inhibition, % at 9.99 µM; 0.35% of 380,000 active;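 active means drop in luminescence signal, shown as inhibition above about 50% in the replicate tests, limit read from the data, passing the limit was not always enough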;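 further: agonist challenge used bursicon conditioned medium at about half maximal strength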
TROY NFkB inh: inhibitors of TROY-driven NF-kB signaling, primary screen, Q293 LMP1-TROYcd cells, NF-kB luciferase, uHTS; 0.98% of 360,000 active; Q293 LMP1-TROYcd NF-kB luciferase reporter, 4 h; inhibition, % at 10 µM;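 active means compounds whose plate-normalised and pattern-corrected inhibition of the luciferase reporter signal at the single screening dose is 50% or more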
aDG glyco up: activators of alpha-DG glycosylation, primary screen, uHTS, Pro5-aDG cells, AlphaScreen. alpha-DG glycosylation AlphaScreen (IIH6); 0% Pro5, 100% B10-LARGE cell signal. activation, % at 10 µM. 0.22% of 360,000 active. AID 624168, 2012;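 active means activation of at least 8% versus controls, or a plate z-score of at least 8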;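 further: Pro5 are CHO cells carrying HIG-tagged alpha-DG that lacks glycosylation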
* marks the source's active call; other numbers are inactive results; / = not tested or not shown.

SMILES | HSP90 refold inh | TWEAK-Fn14 inh | EBV LMP1 NFkB | LGR2 antag | TROY NFkB inh | aDG glyco up
COc1ccc(C(=O)/C=C/Nc2ccc(S(=O)(=O)Nc3cccc(C(C)=O)c3)cc2)cc1 | 3 | 79* | 6 | 13 | 19 | 1
CO[C@H]1CN(C)C(=O)c2ccc(NC(=O)Nc3c(C)noc3C)cc2OC[C@H](C)N(CCC(F)(F)F)C[C@@H]1C | / | / | / | 1 | / | /
COc1cc(-c2nc(C(=O)NCC3CCCO3)cc3c2[nH]c2ccccc23)cc(OC)c1OC (configuration not stated) | 0 | 59* | 92* | 23 | -8 | -1
COc1ccc(-c2nnn(Cc3ccccc3)n2)cc1 | -3 | -47 | -13 | -32 | -45 | 0
Cc1nc(Sc2nnnn2C)c2c3c(sc2n1)CCC3 | 3 | 78* | 48* | / | 23 | 0
O=c1oc2c(O)c(O)cc3c(=O)oc4c(O)c(O)cc1c4c23 | 6 | 88* | -3 | / | 15 | 0
O=C(C[C@H]1C=C[C@@H](NC(=O)Nc2cc(F)ccc2F)[C@@H](CO)O1)NCc1ccccn1 | / | / | / | -8 | / | /
Cc1ccc(NC(=O)/C=C/c2ccc(S(=O)(=O)N3CCOCC3)cc2)cc1S(=O)(=O)N(C)C | / | 68* | 11 | 48 | 53* | 1
c1ccc(-c2nc(NCc3ccco3)c3ccccc3n2)nc1 | 2 | 5 | 63* | 17 | -32 | 4
COc1ccccc1CCn1cnc(-c2ccc(F)cc2)c1CC(C)C | / | / | / | 48 | / | /
CC1=C(C(=O)OCc2ccccc2)C(c2cccc(Cl)c2Cl)NC(=O)N1CCCCCC(=O)O (configuration not stated) | 1 | -12 | -1 | 15 | 0 | 0
COc1cc(/C=N/Nc2nc(-c3ccc(S(=O)(=O)N(C)C)cc3)cs2)ccc1O | 7 | 81* | 5 | -8 | 12 | 0
O=C(C[C@@H]1CC[C@H](NC(=O)c2cccnc2)[C@H](CO)O1)NCc1ccc(Cl)c(Cl)c1 | / | / | / | -20 | / | /
Cc1cc(-c2csc(Nc3ccccn3)n2)ccc1F | 5 | 51* | -78 | -43 | -10 | 0
COc1ccccc1CNc1nc(NCc2ccccc2SC)c2sccc2n1 | / | 90* | / | 19 | 55* | 1
O=S(=O)(c1ccc(F)cc1)N1CC[C@@H]2[C@@H](CO)Nc3ccc(-c4ccc(F)cc4)cc3[C@@H]21 | / | / | / | 13 | / | /
COc1ccc(NC(=O)C[C@H]2C(=O)N(CCc3ccccc3)C[C@@H]2c2ccc(OC)cc2)cc1 | / | -2 | 44* | -11 | -14 | 0
CC(=C/C(=O)O)/C=C/c1ccc([N+](=O)[O-])cc1 | 0 | 35 | 4 | -19 | -32 | 0
Cc1ccnc(NC(=O)c2cc3ccccc3o2)c1 | / | 91* | 39 | 77* | 60* | 0
COC(=O)c1ccc(COc2ccc(C=O)cc2OC)o1 | 0 | -10 | 0 | -10 | -13 | 1
Cc1noc(C)c1S(=O)(=O)Nc1ccc2c(c1)C(=O)N([C@H](C)CO)C[C@H](C)[C@@H](CN(C)S(=O)(=O)c1cccs1)OCCCC[C@H](C)O2 | / | / | / | -4 | / | /
C(CCN1CCOCC1)CN1CCOCC1 | / | -9 | / | 3 | 64* | 0
COC(=O)c1c(C)oc2ccc(N(C(=O)c3ccncc3)S(=O)(=O)c3ccc4ccccc4c3)cc12 | 3 | 57* | 8 | 40 | 53* | 0
COc1ccc(NC(=O)Nc2ccc3c(c2)C(=O)N([C@@H](C)CO)C[C@H](C)[C@H](CN(C)Cc2ccncc2)O3)cc1 | / | / | / | -19 | / | /
c1ccc2c(NCCCN3CCOCC3)c3ccccc3nc2c1 | -5 | / | / | 90* | / | /
c1csc(-c2ccc3ccccc3n2)c1 | -2 | -16 | -26 | / | -46 | 0
CCCCN(C)C(=S)Nc1ccc2nc(N3CCN(CC)CC3)cc(C)c2c1 | 9 | 34 | -1 | 6 | 62* | 0
Cc1ccc(S(=O)(=O)N2C[C@@H](O)COC[C@@H]3O[C@H](CC(=O)NCCN4CCCCC4)CC[C@H]32)cc1 | / | / | / | -1 | / | /

Source: PubChem BioAssay
